# Screens from PubChem.
# Sampled rows, rich in hits. Any-hit rate of the full collection: about 4.1%.
# LMP1 NFkB inh: inhibitors of Epstein-Barr LMP1-induced NF-kappaB reporter | hit rate 0.69% among 350,000 | AID 504558 | LMP1-induced NF-kappaB luciferase reporter cells, luminescence | inhibition, % at 12.5 µM; in the data active = inhibition above about 41%;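 also: 0% = neutral control wells and 100% = reference inhibitor control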
# Shn3 inh set2: inhibitors of Schnurri-3 3'UTR reporter in osteoblasts. Clone20 osteoblast Shn3 3'UTR firefly luciferase, 24 h. inhibition, % at 12.5 µM. hit rate 0.52% among 360,000;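 active = mean inhibition of at least 75% with every replicate also reaching 75%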;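 also: 0% = median of neutral control wells and 100% = pilot-screen positive control compound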
# TROY NFkB inh: blocks TROY-dependent signaling in reporter cells. Q293 LMP1-TROYcd NF-kB luciferase reporter, 4 h. inhibition, % at 10 µM. hit rate 0.98% among 360,000. AID 1347056;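 active = compounds whose plate-normalised and pattern-corrected inhibition of the luciferase reporter signal at the single screening dose is 50% or more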
# Peg3 promoter: Peg3 promoter activity inhibition; HeLa PEG-Prom luciferase reporter, luminescence, overnight; hit rate 1.7% among 360,000; inhibition, % at 20 µM;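 active = inhibition of at least 50% at 20 µM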
# TRPM1 prom inh: MITF TRPM1 promoter inhibition in SK-MEL-5 cells. SK-MEL-5 TRPM1 promoter luciferase, 24 h. inhibition, % at 12.5 µM. hit rate 0.83% among 330,000;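 active = mean inhibition across replicates of 60% or more, whatever share of single replicates reaches that level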
# TWEAK Fn14 block: inhibitors of TWEAK-Fn14 interaction signaling; TWEAK-stimulated Fn14 reporter cells, luciferase luminescence, 8 h; inhibition, % at 10 µM; hit rate 2% among 360,000; in the data active = inhibition above about 50%
# * = called active by the depositor; ? = inconclusive; . = no result given.
SMILES,LMP1 NFkB inh,Shn3 inh set2,TROY NFkB inh,Peg3 promoter,TRPM1 prom inh,TWEAK Fn14 block
COCC(=O)N(Cc1cc2ccccc2[nH]c1=O)c1ccccc1OC,-4,2,.,6,4,79*
Cc1cccc(N2CCN(C(=O)CCn3c(=S)[nH]c4cc5c(cc4c3=O)OCO5)CC2C)c1 (centres undefined),2,-14,20,63*,-10,47
Cc1ccc(Oc2cc(-n3nc(C)cc3C)ncn2)cc1,-8,-19,-33,-115,-69,-7
Cc1sc2ncnc(N3CCN(S(=O)(=O)c4ccccc4)CC3)c2c1C,6,94*,5,31,2,74*
COc1cccc(/C=N/NC(=O)c2ccc3nc[nH]c3c2)c1O,14,16,-15,0,5,-15
O=C(Nc1ccc(Br)cn1)C1CCCN1S(=O)(=O)c1ccccc1 (centres undefined),11,2,-13,-18,-1,1
COCCNC(=O)/C(C#N)=C/c1cccc(/C=C(\C#N)C(=O)NCCOC)c1,16,9,28,20,65*,65*
CCC(=O)N(CCc1ccccc1C)Cc1cc2ccc(C)cc2[nH]c1=O,0,-9,16,25,0,1
CCCCOc1ccc([N+](=O)[O-])cc1C(=O)O,5,-11,15,5,4,34
CC(=O)/C(=C/N(C)C)C(=O)Nc1ccc(Cl)cc1Cl,0,12,14,-13,1,-3
O=C(C(=Cc1ccc(F)cc1)C(=O)c1ccccc1)c1ccccc1,.,0,-56,100*,.,78*
CCN(CC)C(=O)[C@H]1C[C@H](CC(=O)NC/C=C(\C)CCC=C(C)C)C(=O)N2CCc3c([nH]c4cc(CCC(=O)N(C)C)ccc34)[C@]12C,0,90*,6,5,13,5
O=C(CSCC(=O)N1CCN(c2ccccc2)CC1)Nc1nc(-c2ccc(Cl)s2)cs1,2,29,31,-31,.,72*
O=C(CCCN1C(=O)/C(=C/c2ccccc2Cl)SC1=S)NNC(=O)c1ccccc1,23,10,57*,34,8,70*
Cn1c2ccccc2c(=O)c2cc(C#Cc3cccc(N)c3)ccc21,52*,-94,-52,-286,-80,-117
CC1CN(S(=O)(=O)c2ccc(NC(=O)c3cc(-c4ccccc4O)n[nH]3)cc2)CC(C)O1 (centres undefined),20,43,62*,28,8,37
CCn1c(=N)n(CC(=O)c2cccc([N+](=O)[O-])c2)c2ccccc21,-20,-61,-39,-236,-50,-43
O=C(NCCCNC(=O)c1ccco1)c1ccc(Cl)c(Cl)c1,-6,9,-26,53*,7,11
O=C(c1ccco1)N1N=C2CCCCCC2C1(O)C(F)(F)F (centres undefined),5,27,-2,1,10,15
CC1=CC(=C(C#N)c2nc3ccccc3s2)C=C(C)N1CC1CCCO1 (centres undefined),-3,-52,-36,-26,-45,-54
Cc1cc(Cl)nc2ccc(Cc3ccc4nc(Cl)cc(C)c4c3)cc12,16,64,14,5,0,-2
CC1(C)Cc2c(c(=S)nc(-c3ccccc3)n2CCOCCO)CO1,-3,12,.,5,-7,55*
CCNC(=S)NNC(=O)c1cc(C2CC2)nc2ccccc12,3,12,0,12,4,8
O=C(CC(c1ccccc1)c1ccccc1)Nc1ccc2c(c1)OCCO2,-2,30,22,-53,-2,52*
O=C(CNC(=O)c1ccco1)NCC(=O)OCC(=O)c1ccc(Cl)c([N+](=O)[O-])c1,-5,-2,-7,-5,8,7
SMILES,LMP1 NFkB inh,Shn3 inh set2,TROY NFkB inh,Peg3 promoter,TRPM1 prom inh,TWEAK Fn14 block
CCOC(=S)SCC(=O)Nc1ncc(C)s1,-1,-7,24,-1,17,-2
O=C(N/N=C/c1cccc(O)c1)c1ccc(NC(=O)C2CCCCC2)cc1,-3,5,-5,-16,17,-18
O=C(O)Cc1ccc(OCc2ccc(Cl)nc2)cc1,-3,-12,-1,-10,1,3
O=C(NCc1cccc(Cl)c1)c1cccc2c(-c3cccnc3)coc12,.,62,56*,-4,.,90*
COC(=O)CCCn1c(C)cc(C(=O)CCl)c1C,-4,7,9,51*,14,13
CCCc1nnc(SCc2ccc(OCC)cc2)n1N,77*,-8,6,8,9,-26
O=C(Oc1c(Cl)cc(Cl)c2cccnc12)c1cccc([N+](=O)[O-])c1,?,-7,25,54*,12,-45
Cc1ccc(S(=O)(=O)N2CCOCC2)cc1C(=O)OCC(=O)c1ccc[nH]1,-9,16,-4,21,4,-10
Cc1cc(C(=O)NNC(=O)c2ccc(C)s2)c(C)o1,-1,-4,-11,-12,9,-3
O=C(Nc1nc2ccccc2s1)c1cnccn1,25,-9,12,-99,5,56*
CCOC(=O)c1c(-c2ccccc2)oc2cc(CN(C)C)c(O)c(CN(C)C)c12,5,94*,42,68*,31,44
COc1cccc(/C=N/Nc2nc(Nc3ccc([N+](=O)[O-])cc3)nc(N3CCCC3)n2)c1O,3,89*,-2,62*,11,45
CC1(C)CC(=O)C(CC2=C(O)CC(C)(C)CC2=O)=C(O)C1,66*,12,-2,-7,1,0
Cn1cc([C@@H]2C[C@H]3CN(C4CCCC4)C(=O)[C@]34CCCN24)c(-c2ccccc2)n1,-5,-1,1,12,7,-12
Cc1ccc(NCc2nnc(SCC(=O)c3ccc4c(c3)OCCO4)o2)c(C)c1,-5,-8,77*,4,9,31
O=C(c1ccco1)c1cn(CC(=O)N2CCCCC2)c2ccccc12,4,-2,-9,-11,-9,17
Cc1ccc(/C=C2\SC(=S)N(CCCC(=O)Nc3cc(C)on3)C2=O)cc1,17,6,24,24,5,73*
O=C(/C=C/c1ccc(O)c(O)c1)c1ccccc1O,2,-38,-13,-216,-59,35
COc1ccc(CCCNC(=O)C2CCC(=O)N(CC3CCCCC3)C2)cc1 (centres undefined),5,15,-32,-1,-3,13
CCN1CCN(Cc2ccc(NC(=O)c3cc(NC(=O)c4ccc5n[nH]nc5c4)cc(OC)c3)cc2C(F)(F)F)CC1,-18,-27,4,-10,2,8
O=C(Cc1cccs1)Nc1cccc(-c2nc3cc4ccccc4cc3[nH]2)c1,-66,-60,57*,-49,-68,74*
C/C(=N\Nc1nc2ccccc2[nH]1)c1ccc(C)o1,-20,-52,14,-221,-3,-4
